Bioassay records as filed in PubChem.
pS6 MEF inh – inhibitors of mTORC1 signaling in Tsc2-/- p53-/- MEF cells. Potency, µM (highest dose often 38.3 µM), for inactives: at the highest dose activity change, negative = inhibition, hits mostly inhibitors. Tsc2-/- p53-/- MEF, phospho-rpS6 immunofluorescence/PI, 24 h. 44,000 compounds, 0.78% hits;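 also: plate controls were DMSO for no effect and rapamycin for full effect; nearly all actives have a fitted effect of over 50% in size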
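Read-out: phospho-S6 Alexa-488 intensity over PI intensity per well, scored as % active cells using thresholds from rapamycin (7.5 nM) and DMSO controls. Tsc2-/-, p53-/- MEFs exposed to compound for 24 h; PI cell count recorded as viability.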
SKOV3 invasion – inhibitors of ovarian cancer cell adhesion and invasion in omental model; AID 1963576; Potency, µM (series often up to 45.8 µM), for the others: at the highest dose activity change, negative = inhibition, most hits filed as inhibitors; 46,000 compounds, 0.1% hits; SKOV3ip1-GFP adhesion/invasion on 3D omental model, fluorescence;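 also: plate controls were DMSO wells for no effect and tomatine positive control wells for full effect; nearly all actives have a fitted effect of over 65% in size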
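Primary human omental fibroblast/mesothelial 3D culture pre-formed 48 h. SKOV3ip1-GFP cells added with compounds (0.36-46 umol/L), incubated 2 h RT/16 h 37 C, fixed; GFP cells quantified at 488/509 nm.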
p53null 32C kill – p53 null cell cytotoxicity, permissive temperature; 55,000 compounds, 0.62% hits; H1299-neo p53 null cells, ATP luminescence, 24 h, 32C; Potency, µM (series often up to 46.1 µM), for inactives: at the top dose activity change, negative = cytotoxicity, hits mostly cytotoxic;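 also: 0% = DMSO only and -100% = full killing by 100 µM tamoxifen; nearly all actives have a fitted effect of over 55% in size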
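Luminescent ATP readout gave cell viability of p53-null H1299-neo cells after a 24 h compound exposure at the permissive 32C. Titrations ran up to 46 uM, and AC50s were fitted with the standard Hill equation.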
p53null 39C tox – selectivity test: cytotoxicity in p53 null cells, nonpermissive temperature | 55,000 compounds, 0.97% hits | Potency, µM (highest dose often 46.1 µM), for the others: top-dose activity, negative = cell killing, hits mostly cytotoxic | AID 904 | H1299 p53-null (neo) cells, 39C, ATPlite viability, 24 h;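 also: 0% = DMSO only and -100% = full killing by 100 µM tamoxifen; nearly all actives have a fitted effect of over 50% in size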
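ATP-luminescence viability readout (ATPlite, 20 min RT) after 24 hr compound treatment at 39C of H1299-neo or H1299-p53A138V cells; titration up to 46 uM; normalized to DMSO and 100 uM tamoxifen; Hill-fit AC50.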
PMP22 txn – PMP22 gene transcription modulation. AID 1508649. S16 Pmp22-F2sN Schwann cells, FLuc/NLuc coincidence luminescence, 24 h. Potency, µM (doses to about 57.5 µM), for the others: top-dose activity change, negative = inhibition, most hits filed as inhibitors. 43,000 compounds, 2% hits; active = clear falling dose curves in both reporters; inconclusive = both reporters move, but less clearly or upward; inactive = either reporter flat; the % is the NLuc reporter signal
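Transcriptional readout in edited S16(c9) cells: two luciferases reported from the Pmp22 locus, measured in turn after 24 h compound incubation.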
S16 F2sN tox – cytotoxicity in S16 Pmp22-F2sN Schwann cells | S16 Pmp22-F2sN Schwann cells viability, CellTiter-Glo, 24 h | Potency, µM (titrated, usually from 57.5 µM), without a hit: at the highest dose activity change, negative = cytotoxicity, hits mostly cytotoxic | 43,000 compounds, 0.48% hits; also: nearly all actives have a fitted effect of over 65% in size
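Used to flag compounds lowering reporter output through toxicity, this quantitative HTS measures ATP-based CellTiter-Glo luminescence in S16 Pmp22-F2sN Schwann cells after 24 h compound exposure at 37C.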
Numbers without * were called inactive; i = inactive; ? = inconclusive; · = no result given; [ ] = dose if it differs, or a comment. Rows were chosen to be rich in hits. Some 3% of all compounds tested hit in one or more screens of this group. Unless noted, calls follow the shape of the dose curve; as a rule, active = well fitted curve in the direction sought with a large enough effect; inconclusive = small, poorly fitted or top-dose-only effect, or another doubt; inactive = no such curve, though single readings can be large; an effect the other way counts as inactive or inconclusive. Unless noted, % is scaled to controls: 0 for no effect and ±100 for the full control effect; potency is read from the fitted curve at half-maximal effect.

SMILES	pS6 MEF inh	SKOV3 invasion	p53null 32C kill	p53null 39C tox	PMP22 txn	S16 F2sN tox
COc1ccc(OC)c(NC(=O)Nc2cccc(OCc3cc(=O)n4cc(C)ccc4n3)c2)c1	2%	19%	10µM*	?	-7%	15%
Cc1cccc(C)c1Nc1c(-c2ccsc2)nc2ccc(Cl)cn12	-14%	6%	-5%	-6%	-13%	-12%
COc1ccc(S(=O)(=O)NCC(c2ccco2)S(=O)(=O)c2ccc(C)cc2)cc1F (stereo unspecified)	-6%	2%	9%	-2%	?	?
CCOc1ccc(-c2oc3cc(Cl)ccc3c(=O)c2O)cc1OC	?	i	?	16µM*	?	-11%
COc1cccc(NC(=O)Nc2cc(-c3cn4cccnc4n3)ccc2OC)c1	-5%	i	16µM*	7.9µM*	?	3%
CCc1ccc(C(=O)c2cnc3ccc(F)cc3c2S(=O)(=O)c2ccccc2)cc1	12µM*	-10%	26%	78%	?	-30%
Fc1ccc(-c2cn3cc(Cc4ccccc4Cl)sc3n2)cc1	-3%	-30%	?	7.9µM*	-4%	-1%
Cc1ccc(NC(=O)CCc2c(C)nn(-c3ccc(N4CCCCC4)nn3)c2C)cc1F	-14%	i	?	7.9µM*	·	·
CS(=O)(=O)c1ncc(Cl)c(C(=O)Nc2c(C(=O)Nc3ccccc3)oc3ccccc23)n1	4%	-6%	-3%	-4%	?	?
Cc1ccc(C(=O)CC2(O)C(=O)N(Cc3ccccc3)c3ccc(Br)cc32)cc1 (stereo unspecified)	10µM*	?	-25%	?	?	-26%
Cc1cccc(Cn2nnc3c(=O)[nH]c(C4CCCN(C(=O)c5ccc(C(C)(C)C)cc5)C4)nc32)c1 (stereo unspecified)	-1%	?	?	20µM*	-23%	?
Cc1ccc(C)c(NC(=O)C(Cc2ccccc2)N2Cc3ccccc3C2=O)c1 (stereo unspecified)	-13%	?	12%	12%	?	-13%
Cc1cc(C)c(S(=O)(=O)N2CCN(Cc3nc4ccc(C)cc4o3)CC2)c(C)c1	32%	-21%	15%	3%	?	-11%
CC(=O)OCC(=O)[C@@]12N=C(C)O[C@H]1C[C@H]1[C@@H]3CCC4=CC(=O)C=C[C@]4(C)[C@@H]3[C@@H](O)C[C@@]12C	·	17%	·	·	·	·
CCc1ccc(C2=CC(c3cccc(C)c3)n3c(nc4ccccc43)N2)cc1 (stereo unspecified)	-4%	-7%	10µM*	10µM*	?	?
COc1ccc(C(=O)NCC(c2cccnc2)N2CCN(c3ccc(F)cc3)CC2)cc1OC (stereo unspecified)	·	·	-11%	-1%	·	·
COc1ccc(Cn2c(C(=O)O)c(CNCc3ccccc3F)c3ccc(OC)cc32)cc1	12µM*	i	-16%	-30%	?	?
CC(Cc1ccc(O)c(O)c1)(NN)C(=O)O (stereo unspecified)	·	2%	·	·	·	·
Cc1ccc(-c2cn3ccc(C)cc3n2)cc1	-4%	i	0.63µM*	0.79µM*	?	10%
O=C(Nc1cccc(Cl)c1)c1c(NC(=O)C(F)(F)F)sc2c1CCCC2	-9%	?	?	?	13µM*	?
CCOC(=O)c1cc2c(=O)n3ccccc3nc2n(CC2CCCO2)c1=NC(=O)c1cc(C)cc(C)c1 (stereo unspecified)	-6%	1%	?	?	1.5µM*	?
CCCN(CCC)CCNC(=O)c1cc2c(-c3ccc(Cl)cc3)nn(C)c2s1	-13%	i	?	13µM*	?	?
COc1ccccc1CNC(=O)c1cccc(Nc2nc3ccccc3n3nnnc23)c1	-2%	-13%	-11%	-28%	?	?
Cc1ccc(Cl)cc1NC(=O)c1oc2ccc(S(=O)(=O)N3CCCCC3)cc2c1C	-10%	9%	-7%	11%	-9%	-1%
CCOC(=O)c1cccc(NC(=O)c2cc3ccccn3n2)c1	0%	1%	13µM*	10µM*	·	·
SMILES	pS6 MEF inh	SKOV3 invasion	p53null 32C kill	p53null 39C tox	PMP22 txn	S16 F2sN tox
CSc1ccc(/C=C/c2nc3ccccc3n2S(=O)(=O)c2ccc(F)c(C)c2)cc1	-9%	0%	7.9µM*	10µM*	?	?
CC(=O)c1ccc(NC(=O)CSc2nnc(NC(=O)NC3CCCCC3)s2)cc1	-2%	i	6.3µM*	7.9µM*	-9%	8%
NC(N)=Nc1nc(CSCCC(N)=NS(N)(=O)=O)cs1	·	13%	·	·	·	·
Cc1ccc2c(CC(=O)N(Cc3ccc(N(C)C)cc3)Cc3ccco3)coc2c1C	?	-3%	5%	55%	?	-4%
COC1=C(OC)C(=O)C(CC=C(C)CCC=C(C)CCC=C(C)CCC=C(C)CCC=C(C)CCC=C(C)CCC=C(C)CCC=C(C)CCC=C(C)CCC=C(C)C)=C(C)C1=O	·	4%	·	·	·	·
CC(C)(C)OC(=O)N1CCC(c2c(C(=O)NCCN3CCC(Cc4ccccc4)CC3)cnn2-c2ccc(F)cc2)CC1	?	?	?	25µM*	?	?
C[C@@]1(c2cc(-c3cncnc3)c(F)cc2F)CCSC(N)=N1	·	11%	·	·	·	·
O=S(=O)(Nc1cccc(-c2ccc(N3CCCCC3)nn2)c1)c1cccc(F)c1	-3%	i	?	10µM*	·	·
CCc1ccc(OCC(=O)Nc2ccc3oc(-c4ccc(OC)cc4)nc3c2)cc1	13µM*	-2%	-5%	-9%	-10%	17%
Cc1nc(NC(=O)N2CCC[C@@H]2C(N)=O)sc1-c1csc(C(C)(C)C)n1	·	3%	·	·	·	·
COc1ccc(OC)c(NC(=O)c2nc(S(=O)(=O)Cc3ccc(F)cc3)ncc2Cl)c1	2.9µM*	6.3µM*	?	25µM*	?	4.5µM*
COc1cc(N2CCC(N3CCN(C)CC3)CC2)ccc1Nc1ncc(Cl)c(Nc2ccccc2S(=O)(=O)C(C)C)n1	·	-7%	·	·	·	·
COc1cccc(NC(=O)CSc2nnc3[nH]c(=O)cc(-c4ccccc4)n23)c1	0%	2%	?	?	-89%	-11%
O=C(/C(C=Nc1ccc(F)cc1)=C(/O)c1ccco1)C(F)(F)F	·	·	7.9µM*	?	·	·
COc1ccccc1NC(CC(=O)c1ccccc1)C(=O)OCC(=O)c1ccc(C)c(C)c1 (stereo unspecified)	·	·	18µM*	·	·	·
COc1ccccc1N1CCN(C(=O)c2ccc(Nc3nc4ccccc4n4nnnc34)cc2)CC1	-1%	-26%	4%	-15%	?	3.5µM*
Cc1ccccc1CCNC(=O)c1ccc2c(c1)nc1n2CCCCC1	-1%	-28%	2µM*	1.3µM*	4%	0%
CC(C)CN(C[C@H](O)[C@H](Cc1ccccc1)NC(=O)O[C@H]1CCOC1)S(=O)(=O)c1ccc(N)cc1	·	-6%	·	·	·	·
Cc1ccc(-c2cnc(C3CC3)o2)cc1S(=O)(=O)Nc1cccc(C#N)c1	0%	-22%	-15%	4%	?	?
COC(=O)NCC(c1cccnc1)N1CCN(c2ccc(F)cc2)CC1 (stereo unspecified)	-7%	3%	?	25µM*	?	2%
CCOC(=O)N1CCN(Cc2nc3cc(NC(=O)c4ccc(F)cc4)ccc3n2C(C)C)CC1	?	-7%	-4%	-3%	?	?
